Measurements taken from the supplement of paper PMC10849652.
Of roughly 8,800 targets only a part is listed; those with a hit were picked by preference. About 0.5% of all pairs of compound and target were hits.

Compound: Cc1ccc(NC(=O)c2ccc(CN3CC[C@H](N(C)C)C3)c(C(F)(F)F)c2)cc1Nc1nccc(-c2cncnc2)n1 [bafetinib]
Test: log2 fold change, soluble protein after heating vs DMSO (PISA); higher = thermal stabilisation; K562 lysate, 10 uM; active = over 0.2 and 3.5 SD of the protein, either way, in both replicates (recomputed)
Method in brief: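 K562 pellets were dounce-homogenised in PBS pH 7.4 with 1 mM MgCl2, and the crude extract at 1 mg/mL protein was treated with 10 μM compound for 30 min. Aliquots were heated for 3 min across 48°C-58°C, pooled, and brought to 0.5% NP-40 at 4°C; soluble protein was the supernatant after 21,000xg for 90 min. Soluble protein was quantified by TMTpro 16plex LC-MS/MS with channel sums equalised, and reported as log2 fold change in thermal stability against DMSO controls, with values from duplicates.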

Sequence of UniProt Q9NXV6 (Q9NXV6 whole entry, looked up): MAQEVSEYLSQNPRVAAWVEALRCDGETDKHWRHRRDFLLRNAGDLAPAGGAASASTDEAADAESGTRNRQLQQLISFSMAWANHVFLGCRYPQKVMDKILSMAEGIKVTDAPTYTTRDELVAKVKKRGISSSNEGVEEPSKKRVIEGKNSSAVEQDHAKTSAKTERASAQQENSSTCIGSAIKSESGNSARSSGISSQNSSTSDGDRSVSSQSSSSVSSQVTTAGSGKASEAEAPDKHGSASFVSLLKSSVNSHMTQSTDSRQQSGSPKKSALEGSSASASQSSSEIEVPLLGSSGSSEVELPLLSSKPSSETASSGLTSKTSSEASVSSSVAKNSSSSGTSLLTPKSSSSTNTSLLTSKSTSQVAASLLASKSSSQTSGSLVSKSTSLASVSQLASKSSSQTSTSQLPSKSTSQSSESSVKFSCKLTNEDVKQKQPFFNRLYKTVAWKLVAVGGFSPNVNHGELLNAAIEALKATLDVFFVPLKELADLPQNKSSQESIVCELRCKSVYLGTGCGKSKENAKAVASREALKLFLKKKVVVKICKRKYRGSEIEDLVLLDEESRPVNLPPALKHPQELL
Sequence of UniProt Q8NBU5 (Q8NBU5 whole entry, looked up): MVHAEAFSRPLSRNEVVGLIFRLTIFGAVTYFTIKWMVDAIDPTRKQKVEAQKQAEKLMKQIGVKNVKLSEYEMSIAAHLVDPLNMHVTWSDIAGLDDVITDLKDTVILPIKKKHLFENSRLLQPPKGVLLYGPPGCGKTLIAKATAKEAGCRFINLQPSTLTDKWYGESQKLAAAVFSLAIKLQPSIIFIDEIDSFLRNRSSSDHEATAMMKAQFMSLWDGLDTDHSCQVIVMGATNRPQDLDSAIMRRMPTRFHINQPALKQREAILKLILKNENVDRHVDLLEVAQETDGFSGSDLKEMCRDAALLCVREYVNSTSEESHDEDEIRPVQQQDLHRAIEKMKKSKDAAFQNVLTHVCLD
Sequence of UniProt A6NDU8 (A6NDU8 whole entry, looked up): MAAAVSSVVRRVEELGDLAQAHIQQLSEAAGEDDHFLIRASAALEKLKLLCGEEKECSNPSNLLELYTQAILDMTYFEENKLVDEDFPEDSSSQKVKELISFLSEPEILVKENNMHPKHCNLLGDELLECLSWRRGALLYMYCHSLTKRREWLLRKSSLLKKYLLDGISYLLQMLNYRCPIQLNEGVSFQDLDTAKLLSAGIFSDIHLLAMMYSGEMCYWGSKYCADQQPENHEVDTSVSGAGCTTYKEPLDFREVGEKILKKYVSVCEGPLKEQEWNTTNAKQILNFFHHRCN
Sequence of UniProt Q7Z3E2 (Q7Z3E2 whole entry, looked up): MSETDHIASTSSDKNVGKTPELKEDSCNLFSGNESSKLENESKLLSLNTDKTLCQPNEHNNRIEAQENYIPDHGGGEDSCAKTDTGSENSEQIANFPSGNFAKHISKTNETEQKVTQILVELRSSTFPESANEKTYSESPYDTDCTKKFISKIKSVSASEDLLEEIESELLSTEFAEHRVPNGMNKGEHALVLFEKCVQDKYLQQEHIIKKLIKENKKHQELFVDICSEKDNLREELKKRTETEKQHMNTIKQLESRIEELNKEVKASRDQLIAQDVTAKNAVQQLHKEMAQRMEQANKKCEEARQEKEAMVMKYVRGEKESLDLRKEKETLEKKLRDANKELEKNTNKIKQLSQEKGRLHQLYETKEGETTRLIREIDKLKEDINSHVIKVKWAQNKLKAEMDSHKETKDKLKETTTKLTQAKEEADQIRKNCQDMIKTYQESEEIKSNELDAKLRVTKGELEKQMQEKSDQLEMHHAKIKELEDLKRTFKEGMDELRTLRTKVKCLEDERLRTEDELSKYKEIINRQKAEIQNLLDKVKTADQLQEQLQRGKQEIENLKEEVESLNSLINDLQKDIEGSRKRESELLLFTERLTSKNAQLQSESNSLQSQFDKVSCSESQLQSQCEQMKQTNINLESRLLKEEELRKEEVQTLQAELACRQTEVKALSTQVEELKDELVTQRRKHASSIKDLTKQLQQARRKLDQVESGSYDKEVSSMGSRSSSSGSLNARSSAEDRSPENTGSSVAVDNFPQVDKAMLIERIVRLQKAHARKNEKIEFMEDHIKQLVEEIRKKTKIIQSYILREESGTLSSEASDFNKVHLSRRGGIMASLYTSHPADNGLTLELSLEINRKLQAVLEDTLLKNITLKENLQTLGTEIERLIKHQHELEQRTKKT
Sequence of UniProt O00748 (O00748 whole entry, looked up): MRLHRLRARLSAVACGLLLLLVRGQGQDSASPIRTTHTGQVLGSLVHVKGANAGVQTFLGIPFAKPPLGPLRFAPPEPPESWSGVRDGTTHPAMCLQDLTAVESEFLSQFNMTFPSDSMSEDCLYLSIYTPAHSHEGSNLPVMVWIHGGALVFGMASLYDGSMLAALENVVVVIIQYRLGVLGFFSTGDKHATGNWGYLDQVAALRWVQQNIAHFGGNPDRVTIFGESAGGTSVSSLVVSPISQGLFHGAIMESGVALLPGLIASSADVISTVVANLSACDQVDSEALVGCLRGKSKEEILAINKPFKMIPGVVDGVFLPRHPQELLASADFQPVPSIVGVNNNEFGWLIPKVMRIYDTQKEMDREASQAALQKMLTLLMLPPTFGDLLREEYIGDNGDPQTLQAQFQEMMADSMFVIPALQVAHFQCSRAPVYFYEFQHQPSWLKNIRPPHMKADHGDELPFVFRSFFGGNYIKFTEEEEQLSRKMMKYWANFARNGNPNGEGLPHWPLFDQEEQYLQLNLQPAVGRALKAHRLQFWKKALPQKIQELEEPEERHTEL
Sequence of UniProt Q9UEE9 (Q9UEE9 whole entry, looked up): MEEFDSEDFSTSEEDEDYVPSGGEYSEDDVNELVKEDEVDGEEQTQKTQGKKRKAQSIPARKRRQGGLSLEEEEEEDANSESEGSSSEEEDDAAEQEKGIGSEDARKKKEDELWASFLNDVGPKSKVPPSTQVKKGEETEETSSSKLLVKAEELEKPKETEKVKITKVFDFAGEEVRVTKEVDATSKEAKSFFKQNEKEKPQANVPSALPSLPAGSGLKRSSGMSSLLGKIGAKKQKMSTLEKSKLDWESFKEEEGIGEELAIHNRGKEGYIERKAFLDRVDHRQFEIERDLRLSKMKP
Sequence of UniProt Q8IWY9 (Q8IWY9 whole entry, looked up): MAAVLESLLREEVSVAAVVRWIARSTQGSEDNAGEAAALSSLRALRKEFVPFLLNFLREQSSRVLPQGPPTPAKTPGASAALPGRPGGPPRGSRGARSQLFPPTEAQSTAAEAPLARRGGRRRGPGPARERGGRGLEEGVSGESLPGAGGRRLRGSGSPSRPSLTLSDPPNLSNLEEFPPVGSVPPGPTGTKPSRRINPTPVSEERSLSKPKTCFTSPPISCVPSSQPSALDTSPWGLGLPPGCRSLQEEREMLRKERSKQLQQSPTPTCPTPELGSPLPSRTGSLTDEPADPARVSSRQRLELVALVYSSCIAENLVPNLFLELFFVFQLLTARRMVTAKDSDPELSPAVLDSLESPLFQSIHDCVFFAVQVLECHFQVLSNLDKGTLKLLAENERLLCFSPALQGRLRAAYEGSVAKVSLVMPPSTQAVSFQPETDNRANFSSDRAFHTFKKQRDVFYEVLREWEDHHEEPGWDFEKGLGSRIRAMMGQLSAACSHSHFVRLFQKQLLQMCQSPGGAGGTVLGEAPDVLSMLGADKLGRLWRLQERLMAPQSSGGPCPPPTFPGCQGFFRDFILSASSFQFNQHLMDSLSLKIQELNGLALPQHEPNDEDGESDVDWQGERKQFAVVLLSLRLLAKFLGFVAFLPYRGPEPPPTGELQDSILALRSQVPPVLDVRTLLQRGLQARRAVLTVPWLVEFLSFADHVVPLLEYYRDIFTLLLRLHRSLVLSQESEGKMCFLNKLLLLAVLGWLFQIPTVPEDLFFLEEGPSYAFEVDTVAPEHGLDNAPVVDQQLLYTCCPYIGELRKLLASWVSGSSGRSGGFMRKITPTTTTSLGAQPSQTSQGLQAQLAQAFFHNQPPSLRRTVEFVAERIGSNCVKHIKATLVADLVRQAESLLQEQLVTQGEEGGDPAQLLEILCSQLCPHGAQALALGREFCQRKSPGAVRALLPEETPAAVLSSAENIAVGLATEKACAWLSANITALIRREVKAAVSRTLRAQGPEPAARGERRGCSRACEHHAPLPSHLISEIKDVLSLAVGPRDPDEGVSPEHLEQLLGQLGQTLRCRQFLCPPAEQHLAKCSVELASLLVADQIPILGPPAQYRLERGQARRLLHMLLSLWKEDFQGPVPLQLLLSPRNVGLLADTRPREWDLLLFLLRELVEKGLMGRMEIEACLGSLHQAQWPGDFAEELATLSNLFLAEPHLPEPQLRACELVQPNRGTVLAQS
Sequence of UniProt P24863 (P24863 whole entry, looked up): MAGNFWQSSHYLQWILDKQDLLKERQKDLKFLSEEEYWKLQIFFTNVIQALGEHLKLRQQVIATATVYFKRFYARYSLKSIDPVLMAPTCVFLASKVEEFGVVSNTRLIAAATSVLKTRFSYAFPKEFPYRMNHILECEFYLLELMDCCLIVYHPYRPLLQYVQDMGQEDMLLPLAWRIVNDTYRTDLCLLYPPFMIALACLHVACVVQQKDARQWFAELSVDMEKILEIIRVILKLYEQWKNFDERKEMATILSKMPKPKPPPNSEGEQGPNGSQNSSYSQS
Sequence of UniProt Q96B23 (Q96B23 whole entry, looked up): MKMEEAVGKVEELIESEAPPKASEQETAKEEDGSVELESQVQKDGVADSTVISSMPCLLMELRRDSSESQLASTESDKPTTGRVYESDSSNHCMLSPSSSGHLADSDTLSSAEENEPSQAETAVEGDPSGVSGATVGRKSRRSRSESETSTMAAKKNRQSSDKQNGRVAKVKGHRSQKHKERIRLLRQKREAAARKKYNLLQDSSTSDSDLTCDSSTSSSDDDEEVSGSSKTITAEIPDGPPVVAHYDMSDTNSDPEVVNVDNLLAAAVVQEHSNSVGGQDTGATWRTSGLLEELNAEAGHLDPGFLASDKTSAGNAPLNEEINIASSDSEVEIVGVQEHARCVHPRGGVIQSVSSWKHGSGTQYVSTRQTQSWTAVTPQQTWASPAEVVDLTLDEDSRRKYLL

log2 fold change, inactive:
BLOC1S6 (UniProt Q9UL45) 0.033
BAG4 (UniProt O95429) -0.002
CCNC (UniProt P24863) -0.123
CALM2 (UniProt P0DP24) -0.171
CEP76 (UniProt Q8TAP6) -0.115
CDS2 (UniProt O95674) 0.006
CCAR2 (UniProt Q8N163) -0.011
CDKN2AIP (UniProt Q9NXV6) 0.016
BRD3 (UniProt Q15059) -0.016
CEP120 (UniProt Q8N960) -0.257
C18orf25 (UniProt Q96B23) -0.023
CDAN1 (UniProt Q8IWY9) -0.056
ATAD1 (UniProt Q8NBU5) -0.008
CCT6A (UniProt P40227) 0.013
C5orf51 (UniProt A6NDU8) -0.031
CHCHD4 isoform 2 (UniProt Q8N4Q1) -0.029
CCPG1 isoform 5 (UniProt Q9ULG6) 0.035
CD63 (UniProt P08962) -0.08
CES2 isoform 4 (UniProt O00748) 0.154
CFDP1 (UniProt Q9UEE9) 0.07
AURKAIP1 (UniProt Q9NWT8) -0.029
CCDC186 (UniProt Q7Z3E2) -0.047
ATP13A1 (UniProt Q9HD20) -0.033
